Data: PubChem BioAssay (NCI)
This is part of a sample that, as a whole, favours compounds with a hit. Of some 83,000 tested, about 20% had one in any assay.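 Each cell line was grown in a 96-well plate and treated with one concentration of compound for 48 hours. Values below 10 were considered active.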 Calls of active or inactive are those of the source.

The compounds below were run on MDA-MB-468 breast (assay: NCI-60 one-dose screen, 48 h (100 = growth as untreated, 0 = no growth, -100 = all killed)). Conditions: 10 µM unless noted.
For C=C(CNCCO)[C@@H]1CC[C@]2(CO)CC[C@]3(C)[C@H](CC[C@@H]4[C@@]5(C)CCC(N)C(C)(C)[C@@H]5CC[C@]43C)[C@@H]12 (some centres undefined), the growth was -40.9% (active). In the case of CN1CCN(c2ccc(C(=O)/C=C/c3ccc(Cl)c(C(F)(F)F)c3)cc2)CC1, the growth is reported as 18.4% (inactive). In the case of Cc1cc(-c2ccc(N=Nc3c(C)nn(-c4ccc(S(=O)(=O)O)cc4)c3O)c(C)c2)ccc1N=Nc1ccc(O)c(C(=O)O)c1, the growth is reported as 113% (inactive). For Oc1ccccc1-c1nnco1, the growth was 88.7% (inactive).
